For 39 compounds, max activity results are on record in PubChem BioAssay AID1259420 (Broad Institute, 2018).

This test can be described thus: T. gondii intracellular growth, IFN-gamma absent, dose response, cell-based (AID 1259420).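 Further: host cells were HeLa; final incubation lasted 72 hours.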 The following applies: Toxoplasma gondii growth in host cells, no IFN-gamma.

SMILES strings stand for the structures. The campaign covered roughly 1,000 compounds. About 250 (25%) were called active. Inconclusive results (about 31%) are left out. A selection follows. Entries with a potency or affinity are not part of this list. Values without a mark were called inactive. How the calls were made is not given here. Numbered stars: 1 amine (or outer) side, 2 acyl side, 3 side chain; on linkers, the order of the positions; unused ones are H or OH. Square brackets hold non-standard residues; d marks the D form. Side chains are listed from the residue outwards. Peptide text beside a SMILES is read from it. * marks the point of attachment. Ethylenediamine = C(CN[*:2])N[*:1]; Hyp = O=C(O)[C@@H]1C[C@@H](O)CN1; Phg = N[C@H](C(=O)O)c1ccccc1; CO = O=C([*:1])[*:2]; Bn = c1ccc(C*)cc1

Consider `O=C1CC2C(CCN2Cc2ccc(F)cc2)N1CCN1CCOCC1` (stereo unspecified), for which the max activity (at 19.5 µM unless noted) was -8.01% [at 5 µM].
For `O=C(Cc1ccccn1)N1CC(=O)N2[C@H](C1)[C@@H](c1ccc(C#CCC3CCCC3)cc1)[C@@H]2CO`, where the note is “at 19.5 µM unless noted”, the max activity is 30% [at 21 µM].
As to `COC[C@H](N)C(=O)N1CCC(Cc2nnc(SC)n2C)CC1`, for the setting “at 19.5 µM unless noted”, the max activity is 7.97% [at 0.16 µM].
Turning to `CCCNC(=O)[C@@H]1[C@@H](CO)[C@@H]2Cn3c(ccc(/C=C/c4ccccc4)c3=O)[C@@H]2N1CC1CC1`, the max activity (at 19.5 µM unless noted) was -5.81% [at 10 µM].
As for `CCCNC(=O)N1C[C@@H]2N[C@H](C1)C2c1ccc(-c2cccc(F)c2)cc1` (stereo partly specified), where the note is “at 19.5 µM unless noted”, the max activity was 16.2% [at 21 µM].
Turning to `Cc1cccc(-c2ccc(C3[C@@H]4CN(C(=O)Nc5ccc(F)cc5)C[C@H]3N4)cc2)c1` (stereo partly specified), the max activity (at 19.5 µM unless noted) was 30.6% [at 10 µM].
On to `O=S(=O)(c1ccc(F)cc1)N1C[C@@H]2N[C@H](C1)C2c1ccc(/C=C/c2ccccc2)cc1` (stereo partly specified), for which the max activity (at 19.5 µM unless noted) is 27.1%.
Take `C/C=C/c1ccc(C2[C@@H]3CN(S(=O)(=O)c4cccc(OC)c4)C[C@H]2N3)cc1` (stereo partly specified): the max activity (at 19.5 µM unless noted) was -10.6% [at 0.16 µM].
`O=C(Nc1cccc(F)c1)N1CCCCN2[C@H](CO)[C@@H](c3ccc(C#Cc4cccnc4)cc3)[C@@H]2C1`: the max activity (at 19.5 µM unless noted) is 5.46% [at 5 µM].
On the same count and under the same terms, in the case of `CC(C)CC#Cc1ccc([C@@H]2[C@@H](CO)N3CCCCN(C(=O)Nc4ccccc4)C[C@@H]23)cc1` it was 7.18% [at 2.6 µM].
Turning to `O=C(c1cccc(F)c1)N1CCCCN2[C@H](C1)[C@H](c1ccc(C#CC3(O)CCCC3)cc1)[C@@H]2CO`, the max activity reads like this: (at 10 µM) -12.3%; (at 21 µM) -8.26%.
`O=C(NC1CCCC1)N1CCCCN2[C@@H](CO)[C@H](c3ccc(-c4cccnc4)cc3)[C@@H]2C1`: under “at 19.5 µM unless noted”, the max activity is 11.1% [at 2.6 µM].
As to `COCC#Cc1ccc([C@@H]2[C@H]3CN(C(=O)NC4CCCC4)CCCCN3[C@H]2CO)cc1`, the max activity (at 19.5 µM unless noted) is 30.5%.
Take `O=C(NC1CCCC1)N1CCCCN2[C@H](CO)[C@@H](c3ccc(-c4cccnc4)cc3)[C@H]2C1`: the max activity (at 19.5 µM unless noted) is 9.08% [at 0.038 µM].
`O=C(Nc1cccc(F)c1)N1CCCCN2[C@H](C1)[C@@H](c1ccc(C#Cc3cccnc3)cc1)[C@@H]2CO`: the max activity was -7.31% (at 0.3 µM) and -13.4% (at 19.5 µM).
In the case of `O=C(c1cccc(F)c1)N1CCCCN2[C@H](C1)[C@@H](c1ccc(C#CC3(O)CCCC3)cc1)[C@@H]2CO`, the max activity (at 19.5 µM unless noted) was 13.2%.
Consider `CNc1ncc(CN(C)C(=O)c2csc(C)n2)cn1`, for which the max activity (at 19.5 µM unless noted) was -6.03% [at 5 µM].
For `Cc1cnc(N2C[C@@H](c3ccccc3)[C@@]3(CCNC3=O)C2)nc1`, the max activity (at 19.5 µM unless noted) is 67.2%.
On to `CC1(C)C2CCC1(CS(=O)(=O)O)C(=O)/C2=C\c1ccc(/C=C2/C(=O)C3(CS(=O)(=O)O)CCC2C3(C)C)cc1`, for which the max activity (at 19.5 µM unless noted) was 5.44%.
The same measure, in the same setting: the result for `Fc1ccccc1-c1ccc(C2[C@H]3CNC[C@@H]2N3CC2CC2)cc1` (stereo partly specified) reads 11.6%.
Take `CC(=O)O[C@H]1C[C@@H](OC(C)=O)C(C)(C)C2C[C@@H](OC(C)=O)[C@@]3(C)C4=CC(=O)O[C@@H](c5ccoc5)[C@]4(C)CCC3[C@]21C` (stereo partly specified): the max activity (at 19.5 µM unless noted) is -6.69% [at 0.16 µM].
On the same count and under the same terms, the result for `O=C(C[C@@H]1CC[C@@H]2[C@H](COC[C@H](O)CN2C(=O)c2cc(Cl)cc(Cl)c2)O1)N1CCc2ccccc2C1` reads 9.95%; that for `C/C=C/c1ccc(C2[C@@H]3CN(Cc4cccc(OC)c4)C[C@H]2N3)cc1` (stereo partly specified), 25.8% [at 1.2 µM]; that for `O=C(Nc1cccc(F)c1)N1CCCCN2[C@@H](CO)[C@@H](c3ccc(C#Cc4cccnc4)cc3)[C@@H]2C1`, 16.4% [at 0.6 µM].
Still for that read-out and setting: in the case of `O=C(Nc1cccc(F)c1)N1CCCCN2[C@H](C1)[C@H](c1ccc(C#Cc3cccnc3)cc1)[C@@H]2CO` it was -11.5% [at 21 µM]; in that of `CC(C)CCN1Cc2c(C(=O)Nc3cccc(F)c3)ncn2-c2ccccc2S1(=O)=O`, 27% [at 10 µM].
In the case of `COc1ccccc1NC(=O)N1CC(=O)N2[C@H](C1)[C@@H](c1ccc(C#CC(C)C)cc1)[C@@H]2CO`, for the setting “at 19.5 µM unless noted”, the max activity was -5.1% [at 5 µM].
For `N#Cc1ccc(-c2ccc([C@@H]3[C@H]4CNC[C@@H]3N4Cc3ccc4c(c3)OCO4)cc2)cc1`, where the note is “at 19.5 µM unless noted”, the max activity was 27.3% [at 10 µM].
`O=C(c1ccc2c(c1)OCO2)N1CC[C@@H]2[C@H](CO)Nc3ccc(C#Cc4ccccc4)cc3[C@@H]21`: the max activity (at 19.5 µM unless noted) is 15.9%.
With `OC[C@@H]1Nc2ccc(C#Cc3ccc(F)cc3)cc2[C@@H]2[C@H]1CCN2Cc1ccc2c(c1)OCO2`, for the setting “at 19.5 µM unless noted”, the max activity is 6.67% [at 1.2 µM].
Regarding `COCCO[C@H]1CCN(Cc2c(C)noc2C)[C@H]1Cc1ccccc1`, for the setting “at 19.5 µM unless noted”, the max activity was -15.1% [at 10 µM].
The same measure, in the same setting: in the case of `NCCCC[C@@H]1NC(=O)[C@@H](Cc2c[nH]c3ccccc23)NC(=O)[C@H](c2ccccc2)NC(=O)[C@@H]2C[C@@H](OC(=O)NCCN)CN2C(=O)[C@H](Cc2ccccc2)NC(=O)[C@H](Cc2ccc(OCc3ccccc3)cc2)NC1=O` (cyclo([Hyp]([CO-Ethylenediamine])[Phg][dW]KY(Bn)F)) it was -6.82% [at 1.2 µM]; in that of `CCCCC[C@H](CC(=O)NO)C(=O)N[C@H](C(=O)N1CCC[C@H]1CO)C(C)C`, -4.64% [at 1.2 µM].
In the case of `O=C(C[C@H]1CC[C@H]2[C@@H](COC[C@@H](O)CN2Cc2ccc(Oc3ccccc3)cc2)O1)N1CCN(c2ccccc2)CC1`, the max activity (at 19.5 µM unless noted) was -8.77% [at 10 µM].
Turning to `Nc1c(-c2nnc(-c3ccccc3)o2)sc2nc(-c3ccccc3)cc(-c3ccccc3)c12`, the max activity (at 19.5 µM unless noted) is -6.07% [at 0.6 µM].
Same read-out and setting: the result for `CCN(CC)CCOC(=O)C(c1ccccc1)C1CCCCC1` (stereo unspecified) reads 16.1% [at 10 µM]; that for `COc1ccc(Cc2nnc(NC(=O)CC(C)C)s2)cc1`, 16.7% [at 10 µM]; that for `COCC12CCCOC1CCN(S(=O)(=O)c1cn(C)cn1)C2` (stereo unspecified), -11.3% [at 2.6 µM].
Same read-out and setting: in the case of `CC(C)C#Cc1ccc([C@@H]2[C@@H](CO)N3C(=O)CN(S(=O)(=O)c4ccccc4)C[C@H]23)cc1` it was 8.39%.
